The results in this text go back to PubChem BioAssay (NCATS).

Inconclusive results are not listed. The source made the active and inactive calls. Unless noted, the call rests on the fitted dose curve; in most records, active means well fitted curve in the direction sought with a large enough effect; inconclusive means small, poorly fitted or top-dose-only effect, or another doubt; inactive means no such curve, though single readings can be large; an effect the other way counts as inactive or inconclusive.

Assay [1] deals with Cytochrome P450 3A4 (Homo sapiens) (UniProt P08684). In words: qHTS for inhibitors of CYP3A4 against the NCATS DSHEA and TCM libraries (AID 1919971).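 Further: on the % scale 0 is the no-effect control and ±100 the full control effect; inhibition lowers luminescence from luciferin made by CYP3A4.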 The gist of the method: (§1)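 Substances were tested against enzyme with a pro-luciferin substrate; minus-enzyme wells served as background. After NADPH-initiated oxidation (30-45 min, RT), light was generated with P450-Glo reagent.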
(qHTS replaces the single test concentration by a dilution series.)

Assay [2] addresses Cytochrome P450 2D6 (Homo sapiens) (UniProt P10635). In words: qHTS for inhibitors of CYP2D6 against the NCATS DSHEA and TCM libraries (AID 1919972). Further: on the % scale 0 is the no-effect control and ±100 the full control effect. In a few lines:
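qHTS, concentration–response format with most substances from 19.5 nM. CYP2D6 + pro-luciferin substrate, 15 min with compound, then 1x NADPH regen, 30–45 min RT dark. Glo detection 30 min, luminescence. Quinidine control.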

The target of assay [3] is Cytochrome P450 2C9 (Homo sapiens) (UniProt P11712). The assay is described as follows: qHTS for inhibitors of CYP2C9 against the NCATS DSHEA and TCM libraries (AID 1919973).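 Further: luminogenic pro-luciferin CYP2C9 substrate turned into luciferin with NADPH regeneration; series mostly up to about 34 µM; on the % scale 0 is the no-effect control and ±100 the full control effect.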 The gist of the method: as §1
The target in assay [4] is Cytochrome P450 2C19 (Homo sapiens) (UniProt P33261). The assay is described as follows: qHTS for inhibitors of CYP2C19 against the NCATS DSHEA and TCM libraries (AID 1919974).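 Further: luminescence from luciferin released by CYP2C19 oxidation of a pro-luciferin substrate; on the % scale 0 is the no-effect control and ±100 the full control effect.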 The gist of the method:
as §1

Assay [5] can be described thus: KB-3-1 P-gp reporter qHTS against the NCATS DSHEA and TCM libraries (AID 1919975). Further: 0% is about no effect. The gist of the method:
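Parental KB-3-1 human cervical adenocarcinoma cells (500 cells/well, DMEM + 10% FBS) were treated with substances for ~72 h at 37C; viability was read by CellTiter-Glo luminescence.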

Assay [6] deals with Cytochrome P450 1A2 (Homo sapiens) (UniProt P05177). The assay is described as follows: qHTS for inhibitors of CYPIA2 against the NCATS DSHEA and TCM libraries (AID 1919976). Further: series mostly up to about 37 µM; on the % scale 0 is the no-effect control and ±100 the full control effect. In a few lines:
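Luminescence read-out: pro-luciferin converted to D-luciferin by CYP1A2, detected with P450-Glo reagent after 30 min RT. Enzyme plus substrate got compounds for 15 min RT; NADPH regeneration solution (final 1x) started a 30-45 min reaction, light-protected.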

A short description of assay [7]: qHTS Counterscreen for compound interference against the NCATS DSHEA and TCM libraries (AID 1919978). Further: % of control where 0% means no effect. As to conditions: firefly luciferase detection reagent interference, luminescence. In a few lines: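 D-luciferin (1 uM final) or 100 mM potassium phosphate buffer alone was preincubated 15 min at RT with compounds (19.5 nM to 39.8 uM final). Luciferin detection reagent was then added and luminescence read after 30 min at RT.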

Assay [8] in a line: Dual reporter qHTS for agonist of Pregnane X Receptor (hPXR) against the NCATS DSHEA and TCM libraries: Fluorescence readout (AID 1920058). Further: 0% is about no effect. In a few lines: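 Fluorescence read-out for cell viability: CellTiter-Fluor, 1 h at 37 °C, Ex/Em 405/540 nm. This followed ~24 h treatment of hPXR-Luc HepG2 cells with substances in agonist mode.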
Assay [9] has as its target Nuclear receptor subfamily 1 group I member 2 (Homo sapiens) (UniProt O75469). In words: Dual reporter qHTS for agonist of Pregnane X Receptor (hPXR) against the NCATS DSHEA and TCM libraries: Luminescence readout (AID 1920059). Further: 0% is about no effect. The gist of the method: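 Luminescent PXR reporter read (ONE-Glo) after a CellTiter-Fluor viability read, following 24 h, 37C treatment of HepG2 cells stably carrying hPXR-Luc.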

Assay [10] shares this target. In words: Dual reporter qHTS for antagonist of Pregnane X Receptor (hPXR) against the NCATS DSHEA and TCM libraries: Luminescence Readout (AID 1920060). Further: 0% is about no effect. In a few lines: (§2)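 Rifampicin-stimulated (2 uM final) hPXR-luciferase HepG2 cells were treated for 24 h with DSNP/TCM substances. Viability came from CellTiter-Fluor fluorescence, reporter activity from ONE-Glo luminescence.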

The nature of assay [11]: Dual reporter qHTS for antagonist of Pregnane X Receptor (hPXR) against the NCATS DSHEA and TCM libraries: Fluorescence Readout (AID 1920061). Further: 0% is about no effect. In a few lines: as §2
Assay [12] is described as follows: qHTS drug screen for cell cycle checkpoint inhibitors in PARPi-resistant BRCA-mutant ovarian cancer cell lines. (AID 1963452; calls by dose curve; further: potency means the concentration at half of the fitted maximal effect). As to conditions: PEO1/OlaR viability, CellTiter-Glo luminescence, 96 h; for Z-AUC: stronger effect = lower value. The gist of the method:
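PEO1, PEO4 and PEO1/OlaR ovarian cancer cells, 600 per well, exposed 96 h at 37C to a dilution series. Viability read by CellTiter-Glo luminescence, normalized to DMSO and empty wells; activity summarized as Z-AUC.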

Assay [13] can be described thus: qHTS for identification of novel therapeutic agents for treatment of microphthalmiaassociated transcription factor (MiT) renal cell carcinoma (RCC) (AID 1963991; calls by dose curve; further: potency means the concentration at half of the fitted maximal effect). As to conditions: CellTiter-Glo, 48 h; for Potency: active = Z-AUC below -0.8 in all three lines; for z-score: stronger effect = lower value. The gist of the method: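 Viability of three TFE3-fusion renal carcinoma lines measured by CellTiter-Glo after 48 h treatment with each of 1912 compounds at 11 concentrations. Responses scaled between DMSO (100%) and empty wells (0%) before curve fitting.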

Assay [14] in a line: Quantitative High-Throughput drug screen in 47 multiple myeloma cell lines against the NCATS MIPE library collection: PE2_PLB cell viability assay (AID 1919869). Further: nearly all actives have a fitted effect of over 35% in size. Further: potency means the concentration at half of the fitted maximal effect. The gist of the method:
(§3)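 ATP-based luminescence (CellTiter-Glo, 5 min RT incubation) quantified surviving cells following two days' treatment with MIPE 4.0 agents at 37 °C, 5% CO2.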

A short description of assay [15]: Quantitative High-Throughput drug screen in 47 multiple myeloma cell lines against the NCATS MIPE library collection: PCM6_Riken cell viability assay (AID 1919870). Further: nearly all actives have a fitted effect of over 30% in size. Further: potency means the concentration at half of the fitted maximal effect. In a few lines:
as §3

Assay [16] can be described thus: Quantitative High-Throughput drug screen in 47 multiple myeloma cell lines against the NCATS MIPE library collection: RPMI8226_ATCC cell viability assay (AID 1919871). Further: nearly all actives have a fitted effect of over 30% in size. Further: potency means the concentration at half of the fitted maximal effect. The gist of the method:
as §3

Assay [17] can be described thus: Quantitative High-Throughput drug screen in 47 multiple myeloma cell lines against the NCATS MIPE library collection: OPM2_DSMZ cell viability assay (AID 1919872). Further: nearly all actives have a fitted effect of over 30% in size. Further: potency means the concentration at half of the fitted maximal effect. The gist of the method:
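Viability readout: CellTiter-Glo luminescence following 5 min room-temperature incubation with reagent. Prior exposure: 48 h, 37C, humidified 5% CO2, 500 cells per well.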

Assay [18] in a line: Quantitative High-Throughput drug screen in 47 multiple myeloma cell lines against the NCATS MIPE library collection: KMS11_JCRBsus cell viability assay (AID 1919873). Further: nearly all actives have a fitted effect of over 50% in size. Further: potency means the concentration at half of the fitted maximal effect. The gist of the method: as §3
A short description of assay [19]: Quantitative High-Throughput drug screen in 47 multiple myeloma cell lines against the NCATS MIPE library collection: KMS28BM_JCRB cell viability assay (AID 1919874). Further: nearly all actives have a fitted effect of over 35% in size. Further: potency means the concentration at half of the fitted maximal effect. In a few lines: as §3
Assay [20] can be described thus: Quantitative High-Throughput drug screen in 47 multiple myeloma cell lines against the NCATS MIPE library collection: UTMC2_PLB cell viability assay (AID 1919868).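 Further: 100% = DMSO-only wells and 0% = media-only wells without cells; nearly all actives have a fitted effect of over 55% in size.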 The gist of the method:
as §3

Where [21] appears, read: measured here: PEO1 parental Z-AUC.
[22] abbreviates: TFE3-RCC UOK109 viability, measured here: UOK109 Z-AUC.
[23] abbreviates: TFE3-RCC viability, measured here: UOK124 Z-AUC.
The mark [24] stands for this setting: TFE3-RCC viability, measured here: UOK145 Z-AUC.

Sequence of Nuclear receptor subfamily 1 group I member 2 (Homo sapiens) (O75469 whole entry, looked up): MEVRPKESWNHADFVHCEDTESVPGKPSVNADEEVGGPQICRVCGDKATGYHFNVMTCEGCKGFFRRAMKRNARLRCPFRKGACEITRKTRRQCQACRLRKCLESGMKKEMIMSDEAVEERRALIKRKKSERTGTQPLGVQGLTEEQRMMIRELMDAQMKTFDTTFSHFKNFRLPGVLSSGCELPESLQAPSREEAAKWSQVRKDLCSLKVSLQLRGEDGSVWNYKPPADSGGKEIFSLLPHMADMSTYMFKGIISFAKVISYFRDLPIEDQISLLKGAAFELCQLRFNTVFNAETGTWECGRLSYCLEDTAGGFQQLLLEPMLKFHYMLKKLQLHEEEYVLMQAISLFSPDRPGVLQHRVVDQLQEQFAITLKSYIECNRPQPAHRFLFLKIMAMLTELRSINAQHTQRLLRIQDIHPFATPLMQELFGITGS
Sequence of Cytochrome P450 2D6 (Homo sapiens) (P10635 whole entry, looked up): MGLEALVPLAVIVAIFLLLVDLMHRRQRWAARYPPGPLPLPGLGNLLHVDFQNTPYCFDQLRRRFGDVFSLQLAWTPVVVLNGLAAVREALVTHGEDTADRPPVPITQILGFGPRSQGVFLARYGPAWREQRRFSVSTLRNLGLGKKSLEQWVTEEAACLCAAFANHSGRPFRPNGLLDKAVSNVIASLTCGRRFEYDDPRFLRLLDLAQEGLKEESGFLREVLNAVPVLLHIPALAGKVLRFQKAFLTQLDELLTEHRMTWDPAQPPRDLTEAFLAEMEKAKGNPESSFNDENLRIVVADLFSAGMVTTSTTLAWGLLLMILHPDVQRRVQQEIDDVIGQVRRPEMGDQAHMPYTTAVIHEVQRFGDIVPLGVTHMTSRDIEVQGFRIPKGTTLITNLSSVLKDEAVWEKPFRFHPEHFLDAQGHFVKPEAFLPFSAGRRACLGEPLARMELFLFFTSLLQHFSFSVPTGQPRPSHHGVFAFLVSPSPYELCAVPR
Sequence of Cytochrome P450 3A4 (Homo sapiens) (P08684 whole entry, looked up): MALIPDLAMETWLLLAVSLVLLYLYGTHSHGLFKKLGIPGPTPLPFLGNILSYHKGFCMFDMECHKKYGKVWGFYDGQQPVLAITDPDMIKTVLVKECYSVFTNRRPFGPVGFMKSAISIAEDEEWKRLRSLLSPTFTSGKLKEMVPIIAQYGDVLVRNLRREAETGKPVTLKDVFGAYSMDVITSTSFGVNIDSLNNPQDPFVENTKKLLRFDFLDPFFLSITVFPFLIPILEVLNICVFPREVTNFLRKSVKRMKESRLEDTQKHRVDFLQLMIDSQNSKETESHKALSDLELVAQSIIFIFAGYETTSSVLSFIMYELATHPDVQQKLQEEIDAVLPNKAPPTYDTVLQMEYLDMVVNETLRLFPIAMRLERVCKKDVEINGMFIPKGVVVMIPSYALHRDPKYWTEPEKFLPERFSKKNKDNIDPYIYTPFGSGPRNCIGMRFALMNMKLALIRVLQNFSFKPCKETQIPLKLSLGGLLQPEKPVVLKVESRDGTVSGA
Sequence of Cytochrome P450 2C19 (Homo sapiens) (P33261 whole entry, looked up): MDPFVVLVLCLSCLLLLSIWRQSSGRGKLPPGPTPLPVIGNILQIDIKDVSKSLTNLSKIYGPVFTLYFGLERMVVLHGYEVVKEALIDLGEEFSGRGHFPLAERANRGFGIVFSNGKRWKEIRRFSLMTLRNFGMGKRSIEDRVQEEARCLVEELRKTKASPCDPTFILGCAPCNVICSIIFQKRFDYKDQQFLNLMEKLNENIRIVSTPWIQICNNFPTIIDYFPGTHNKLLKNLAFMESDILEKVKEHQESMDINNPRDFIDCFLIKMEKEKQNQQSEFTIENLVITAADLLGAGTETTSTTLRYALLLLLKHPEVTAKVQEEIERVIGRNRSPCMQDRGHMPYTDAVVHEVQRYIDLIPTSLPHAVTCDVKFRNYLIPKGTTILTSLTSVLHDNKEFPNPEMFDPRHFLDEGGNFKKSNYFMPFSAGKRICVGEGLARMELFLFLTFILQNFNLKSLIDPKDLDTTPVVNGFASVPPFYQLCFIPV
Sequence of Cytochrome P450 1A2 (Homo sapiens) (P05177 whole entry, looked up): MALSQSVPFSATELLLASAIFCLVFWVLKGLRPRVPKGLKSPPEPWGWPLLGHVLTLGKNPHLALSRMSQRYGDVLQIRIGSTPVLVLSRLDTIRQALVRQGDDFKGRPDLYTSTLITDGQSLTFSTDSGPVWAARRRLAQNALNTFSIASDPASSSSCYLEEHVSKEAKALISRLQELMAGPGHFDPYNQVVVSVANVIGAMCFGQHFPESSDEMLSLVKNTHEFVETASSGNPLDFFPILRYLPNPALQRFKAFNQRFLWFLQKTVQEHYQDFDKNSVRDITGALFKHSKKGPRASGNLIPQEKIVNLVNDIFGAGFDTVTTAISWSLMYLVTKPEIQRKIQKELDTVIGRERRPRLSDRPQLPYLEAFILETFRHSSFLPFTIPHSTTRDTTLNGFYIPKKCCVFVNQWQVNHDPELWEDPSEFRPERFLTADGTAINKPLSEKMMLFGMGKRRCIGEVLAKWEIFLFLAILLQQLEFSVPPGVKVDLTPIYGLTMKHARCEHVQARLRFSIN
Sequence of Cytochrome P450 2C9 (Homo sapiens) (P11712 whole entry, looked up): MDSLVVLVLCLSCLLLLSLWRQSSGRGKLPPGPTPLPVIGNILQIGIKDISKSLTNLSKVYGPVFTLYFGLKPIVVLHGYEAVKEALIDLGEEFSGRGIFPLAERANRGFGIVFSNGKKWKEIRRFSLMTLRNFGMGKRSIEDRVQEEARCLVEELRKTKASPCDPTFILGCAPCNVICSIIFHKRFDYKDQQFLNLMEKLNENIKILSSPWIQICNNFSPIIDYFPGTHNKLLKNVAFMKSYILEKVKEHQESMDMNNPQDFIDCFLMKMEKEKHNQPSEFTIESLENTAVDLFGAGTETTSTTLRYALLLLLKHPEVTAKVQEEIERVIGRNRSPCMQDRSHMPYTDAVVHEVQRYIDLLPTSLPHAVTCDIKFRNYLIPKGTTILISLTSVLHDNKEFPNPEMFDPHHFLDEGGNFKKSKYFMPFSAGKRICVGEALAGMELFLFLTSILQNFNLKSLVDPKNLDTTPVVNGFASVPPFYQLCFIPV

With `Cn1c(=O)c2c(ncn2C)n(C)c1=O`, the compound was called inactive in [1], in assay [2], in assay [3], in assay [4], in [5] and in assay [6]. Also, the call in assay [8], in [9], in assay [10] and in assay [11] was inactive. In addition, the max response in assay [7] is 2.12% (inactive).
With `COC(=O)Nc1nc2ccc(C(=O)c3cccs3)cc2[nH]1`, the Potency was 0.0692 µM (active) in assay [12] and 0.00833 µM (active) in [13] (TFE3-RCC UOK109 viability).
On to `CC[C@@]1(O)C(=O)OCc2c1cc1n(c2=O)Cc2cc3c(CN(C)C)c(O)ccc3nc2-1`, for which the Potency in assay [13] (TFE3-RCC UOK109 viability) is 5.9 µM (active).
As for `CCOC(=O)C(C)(C)Oc1ccc(Cl)cc1`, the Potency result in assay [14], in assay [15], in assay [16], in assay [17], in [18] and in [19] was “inactive” throughout. Besides, the Z-AUC in [12] was 0.714 (inactive); in assay [12] (setting [21]) it was 0.586; in [12] (measured here: PEO4 Z-AUC), 0.762. Further, the z-score in assay [13] (setting [22]) is -1.29; in assay [13] (setting [23]), 0.307; in [13] (setting [24]), 0.606.
As to `CN1CCN2c3ccccc3Cc3ccccc3C2C1` (stereo not given), the Potency result in [20] is “inactive”. For the same compound, the Potency in assay [18] and in assay [19] was 23.5 µM (active) throughout.
Consider `CCCNCC(O)COc1ccccc1C(=O)CCc1ccccc1` (stereo not given), for which the Potency entry in assay [14], in [15] and in assay [17] was “inactive” each time.
For the compound `CC(CCc1ccc(O)cc1)NCCc1ccc(O)c(O)c1` (stereo not given), the Potency was 20.9 µM (active) in assay [14]; 20.9 µM (active) in assay [15]; 18.7 µM (active) in assay [16]; 18.7 µM (active) in [17]; 26.4 µM (active) in assay [18]; 26.4 µM (active) in assay [19].
With `COc1ccccc1OCCNCC(O)COc1cccc2[nH]c3ccccc3c12` (stereo not given), the Potency entry in assay [14] and in [17] was “inactive” throughout. Besides, the Potency in assay [15] is 16.6 µM (active). Moreover, the z-score is 0.499 in [13] (setting [22]), 0.302 in [13] (setting [23]) and 0.158 in assay [13] (setting [24]).
For `Nc1nnc(-c2cccc(Cl)c2Cl)c(N)n1`, the Potency entry in assay [20], in assay [16], in assay [17], in assay [18] and in assay [19] was “inactive” throughout. In addition, the Z-AUC in assay [12] is -0.438 (inactive); in assay [12] (setting [21]) it was 0.568; in assay [12] (measured here: PEO4 Z-AUC), 0.453.
For the compound `O=c1c(O)c(-c2ccc(O)c(O)c2)oc2cc(O)cc(O)c12`, the Potency in [14] and in assay [15] was 18.7 µM (active) in each case. Besides, the Potency result in assay [16] and in assay [19] was “inactive” throughout. In addition, the result in assay [5], in [8], in assay [9], in assay [10] and in [11] was inactive. Further, the max response in assay [7] is -0.891% (inactive). The Z-AUC in assay [12] is 0.194 (inactive); in [12] (setting [21]), 0.475; in [12] (measured here: PEO4 Z-AUC), 0.343.
For the compound `C[C@@H]1CC(=O)NN=C1c1ccc(NN=C(C#N)C#N)cc1`, the Potency in [14] was 14.8 µM (active); in assay [15], 18.7 µM (active); in [16] it was 20.9 µM (active); in [18], 16.6 µM (active); in [19], 23.5 µM (active). The Z-AUC in [12] is 0.769 (inactive); in [12] (setting [21]), 0.69; in assay [12] (measured here: PEO4 Z-AUC), 0.452.
For `Cn1c(=O)c2[nH]cnc2n(C)c1=O`, the Potency result in assay [14], in assay [15], in [16], in assay [17], in assay [18] and in assay [19] was “inactive” each time. In addition, the values for the z-score in assay [13] (setting [22]), in assay [13] (setting [23]) and in assay [13] (setting [24]) were 1.09, 0.242 and 0.63, respectively.
For `Nc1nc2c(ncn2COC(CO)CO)c(=O)[nH]1`, the Potency was 23.5 µM (active) in [14]; 23.5 µM (active) in assay [15]; 26.4 µM (active) in assay [16]; 23.5 µM (active) in assay [17]; 18.7 µM (active) in assay [18]; 29.6 µM (active) in [19]. In addition, the Z-AUC is 1.34 (inactive) in assay [12], 1.36 in assay [12] (setting [21]) and 1.37 in assay [12] (measured here: PEO4 Z-AUC).
For the compound `Clc1ccc(C(c2ccccc2Cl)C(Cl)Cl)cc1` (stereo not given), in assay [14], the Potency entry was “inactive”. In addition, the Potency is 18.7 µM (active) in [15], 23.5 µM (active) in assay [16], 18.7 µM (active) in assay [18] and 16.6 µM (active) in assay [19]. The Z-AUC in assay [12] was -0.334 (inactive); in assay [12] (setting [21]), 0.14; in assay [12] (measured here: PEO4 Z-AUC) it was 0.236.
For the compound `CCC1(c2ccccc2)C(=O)NCNC1=O`, the Potency in assay [14] is 2.96 µM (active); in assay [15] it was 3.72 µM (active). The Potency entry in assay [17], in assay [18] and in assay [19] was “inactive” each time. Moreover, the Z-AUC is 1.12 (inactive) in [12], 0.974 in assay [12] (setting [21]) and 1.04 in [12] (measured here: PEO4 Z-AUC).
`NCCS(=O)(=O)O`: the Potency result in [14], in assay [15], in [17] and in assay [18] was “inactive” in each case. In addition, the Z-AUC in assay [12] is 1.22 (inactive); in [12] (setting [21]), 0.571; in [12] (measured here: PEO4 Z-AUC) it was 0.568. The z-score in assay [13] (setting [22]) was 0.929; in assay [13] (setting [23]), 0.854; in assay [13] (setting [24]), 0.716.
On to `O=c1c(-c2ccc(O)cc2)coc2cc(O)cc(O)c12`, for which the Potency entry in assay [14], in [17] and in [19] was “inactive” each time. The results for the Potency in assay [15] and in [16] were 7.43 µM (active) and 20.9 µM (active), respectively. In addition, the Z-AUC is 0.848 (inactive) in assay [12], 0.793 in assay [12] (setting [21]) and -0.435 in [12] (measured here: PEO4 Z-AUC).
